According to PubChem BioAssay (Tox21):
Records with an inconclusive call do not appear. Active and inactive are the calls of the source. Unless noted, calls come from the whole dose curve; as a rule, active = well fitted curve in the direction sought with a large enough effect in the repeat runs; inconclusive = weak or mixed curves; inactive = no such curve, though single readings can be large; an effect the other way counts as inactive or inconclusive.

What was measured:
[1] = qHTS assay to identify small molecule antagonists of the estrogen related receptor (ERR) signaling pathway from Tox21 library - cell viability counter screen (AID 1224834); note: nearly all actives have a fitted effect of over 30% in size
Method in brief: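 ERR cells, 2,000/well; 6 h settle at 37 C/5% CO2; pin-tool compound transfer in DMSO; 17.5 h at 37 C; CellTiter-Fluor, 30 min; fluorescence intensity.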

[2] = target: Luciferin 4-monooxygenase (Photinus pyralis) (UniProt P08659); assay: qHTS assay to identify small molecule inhibitors of firefly luciferase (AID 1224835); note: nearly all actives have a fitted effect of over 25% in size; note: potency is the fitted concentration of half-maximal effect
Method in brief: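 Quantitative HTS format; KM concentrations of both substrates. Purified P. pyralis FLuc activity quantified from luminescence images.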

[3] = qHTS assay to identify small molecule antagonists of the constitutive androstane receptor (CAR) signaling pathway - cell viability counter screen (AID 1224837); note: nearly all actives have a fitted effect of over 45% in size
Method in brief: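 Viability was measured with CellTiter-Fluor in a HepG2 line carrying stably transfected hCAR and a CYP2B6-2.2kb construct. Cells were exposed for 23 hr at 37 C to 15 compound concentrations with 50 nM CITCO as agonist.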

[4] = target: Nuclear receptor subfamily 1 group I member 3 (Homo sapiens) (UniProt Q14994); assay: qHTS assay to identify small molecule antagonists of the constitutive androstane receptor (CAR) signaling pathway (AID 1224838);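 note: HepG2 cells stably expressing hCAR with CYP2B6 luciferase reporter stimulated by CITCO; nearly all actives have a fitted effect of over 40% in size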
Method in brief: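 Antagonist mode used CITCO at a final 50 nM to activate CAR in human hepatoma HepG2 cells carrying stable hCAR and a 2.2 kb CYP2B6 promoter-luciferase construct. Compounds were tested at 15 concentrations over 24 h, with luminescence as the end point.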

[5] = target: Nuclear receptor subfamily 1 group I member 3 (Homo sapiens) (UniProt Q14994); assay: qHTS assay to identify small molecule agonists of the constitutive androstane receptor (CAR) signaling pathway (AID 1224839); note: nearly all actives have a fitted effect of over 15% in size
Method in brief: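 Compounds tested at 15 concentrations on HepG2 cells stably harbouring hCAR and CYP2B6-2.2kb reporter constructs, co-treated with PK11195 (0.75 uM final), 24 h at 37 C; luminescent reporter signal quantified.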

[6] = qHTS assay to identify small molecule antagonists of the estrogen related receptor signaling pathway with the pleiotropic PPARgamma coactivator (PGC) from Tox21 10K library - cell viability counter screen (AID 1224840; active = well fitted cell-killing curve with a large enough effect in the repeat runs, not every such curve was filed as active; note: nearly all actives have a fitted effect of over 40% in size)
Method in brief: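 Multiplexed viability counter screen in the PGC/ERR cell line: cells treated with DMSO-dissolved compounds for 17.5 hours at 37 C, then viability measured as CellTiter-Fluor fluorescence.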

[7] = qHTS assay to identify small molecule antagonists of the estrogen related receptor signaling pathway with the pleiotropic PPARgamma coactivator (PGC) from Tox21 10K library (AID 1224841; call rule not given here; note: actives are mostly falling curves and most rising ones were filed inactive; nearly all actives have a fitted effect of over 50% in size)
Method in brief: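 Steps: plate 2,000 PGC/ERR cells per well; incubate 6 h at 37 C with 5% CO2; transfer compounds from DMSO stocks by pin tool; incubate 18 h at 37 C; add One-Glo; measure luminescence 30 min later.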

[8] = qHTS assay to identify small molecule agonists of the estrogen related receptor signaling pathway with the pleiotropic PPARgamma coactivator (PGC) from Tox21 10K library (AID 1224842); note: nearly all actives have a fitted effect of over 15% in size
Method in brief: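 PGC/ERR reporter cells (NTP line) were seeded 2,000 per well, rested 6 h at 37 C/5% CO2, then pin-dosed with compounds in DMSO for 18 h at 37 C; luciferase read by One-Glo luminescence after 30 min at room temperature.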

[9] = qHTS assay to identify small molecule agonists of the hypoxia (HIF-1) signaling pathway (AID 1224846; active = well fitted activation curve with a large enough effect in the signal ratio in the repeat runs, not every such curve was filed as active; the % refers to the signal ratio)
Method in brief: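 Compounds from the Tox21 10K library, dissolved in DMSO, are tested for induction of a hypoxia response element–controlled beta-lactamase reporter in ME-180 cells. Exposure lasts 17 hrs at 37C after a 5 hr settling period, followed by CCF4-AM FRET substrate.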

[10] = qHTS assay to identify small molecule agonists of H2AX - cell viability counter screen (AID 1224847; calls by dose curve; note: top concentration of the series differs between compounds; nearly all actives have a fitted effect of over 30% in size)
Method in brief: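 Compounds tested at 15 concentrations were incubated 3 hr at 37C with wild-type CHO-K1 cells; cellular ATP-based luminescence (CellTiter-Glo) indicated viability.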

[11] = qHTS assay to identify small molecule antagonists of the estrogen related receptor (ERR) signaling pathway from Tox21 library (AID 1224848); note: nearly all actives have a fitted effect of over 50% in size
Method in brief: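 First, 2,000 ERR cells per well were plated and held 6 h at 37 C/5% CO2. Next, compounds in DMSO were pinned in and left 18 h at 37 C. Finally, ONE-Glo was added and luminescence read after 30 min at room temperature.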

[12] = qHTS assay to identify small molecule agonists of the estrogen related receptor (ERR) signaling pathway from Tox21 library (AID 1224849; calls by dose curve; note: nearly all actives have a fitted effect of over 15% in size); conditions: ERR reporter cell line, ONE-Glo luciferase, 18 h; at 92.4 µM (top of the series) unless noted
Method in brief: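 Cells carrying the ERR reporter were plated and allowed to settle for 6 h, exposed to library compounds for 18 h at 37 C, then lysed with ONE-Glo and luminescence measured.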

[13] = qHTS RealTime-Glo MT Cell Viability Assay in HepG2 cells - 24 hour (AID 1224867); note: nearly all actives have a fitted effect of over 50% in size
Method in brief: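 Cell number in HepG2 cultures estimated from NanoLuc luminescence generated by metabolic reduction of a prosubstrate by living cells. The homogeneous, nonlytic format allowed repeated reads at 0, 8, 16, 24, 32 and 40 h of compound exposure.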

[14] = A CellTox Green Cytotoxicity Assay to monitor cytotoxicity in HEK293 cells - 0 hour (AID 1224869); note: nearly all actives have a fitted effect of over 50% in size
Method in brief: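 Cells (HEK293, 600/well) and dye reagent are dispensed together. After 5 h at 37 C, 23 nL compound is pinned in. Plates stay at 37 C for 40 h with fluorescence read at 0h, 8h, 16h, 24h, 32h and 40h.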

[15] = qHTS assay to identify small molecule agonists of the constitutive androstane receptor (CAR) signaling pathway - cell viability counter screen (AID 1224836); note: nearly all actives have a fitted effect of over 45% in size
Method in brief: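 23 h treatment, 37 C, 5% CO2. Cell line: HepG2 stably expressing hCAR with a CYP2B6-2.2kb construct. Co-treatment: PK11195, 0.75 uM final. Read-out: CellTiter-Fluor fluorescence intensity.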

[16] = qHTS assay to identify small molecule agonists of the hypoxia (HIF-1) signaling pathway - cell viability counter screen (AID 1224844; calls by dose curve; note: nearly all actives have a fitted effect of over 50% in size)
Method in brief: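 Cytotoxicity was measured in parallel with the HRE-driven beta-lactamase readout: after 17 hrs of compound exposure at 37C, HRE-bla ME-180 cells received CellTiter-Glo and luminescence was recorded 30 min later.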

[17] = qHTS RealTime-Glo MT Cell Viability Assay in HEK293 cells - 32 hour (AID 1224868)
Method in brief: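 Homogeneous bioluminescent viability format in HEK293 cells (600 cells/well). Following 5 h at 37 C/5% CO2, 23 nL compound was pintooled; the signal was measured repeatedly during 40 h incubation.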

[18] = target: Thyrotropin receptor (Homo sapiens) (UniProt P16473); assay: qHTS assay to identify small molecule agonists of the thyroid stimulating hormone receptor (TSHR) signaling pathway (AID 1224843; calls by dose curve; note: nearly all actives have a fitted effect of over 45% in size)
Method in brief: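 Compounds are titrated over 15 concentrations, in triplicate, onto TSHR-HEK293 cells seeded at 800/well. Plates sit 30 min at room temperature before cAMP-d2 and anti-cAMP cryptate are added; signal is read after a further hour.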

[19] = qHTS assay to identify small molecule agonists of H2AX (AID 1224845; active = well fitted activation curve with a large enough effect in the signal ratio in the repeat runs, not every such curve was filed as active; the % refers to the signal ratio)
Method in brief: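 Wild-type CHO-K1 cells plated overnight, then exposed 3 hr at 37C to compounds at 15 concentrations (0.76% DMSO). Lysed, then HTRF anti-pH2AX(S139)-cryptate/anti-H2AX-d2 detection after 24 hr at room temperature; emissions 665 and 620 nm.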
% is set by controls: 0 for no effect and ±100 for the full control effect.

Sequence of Luciferin 4-monooxygenase (Photinus pyralis) (P08659 whole entry, looked up): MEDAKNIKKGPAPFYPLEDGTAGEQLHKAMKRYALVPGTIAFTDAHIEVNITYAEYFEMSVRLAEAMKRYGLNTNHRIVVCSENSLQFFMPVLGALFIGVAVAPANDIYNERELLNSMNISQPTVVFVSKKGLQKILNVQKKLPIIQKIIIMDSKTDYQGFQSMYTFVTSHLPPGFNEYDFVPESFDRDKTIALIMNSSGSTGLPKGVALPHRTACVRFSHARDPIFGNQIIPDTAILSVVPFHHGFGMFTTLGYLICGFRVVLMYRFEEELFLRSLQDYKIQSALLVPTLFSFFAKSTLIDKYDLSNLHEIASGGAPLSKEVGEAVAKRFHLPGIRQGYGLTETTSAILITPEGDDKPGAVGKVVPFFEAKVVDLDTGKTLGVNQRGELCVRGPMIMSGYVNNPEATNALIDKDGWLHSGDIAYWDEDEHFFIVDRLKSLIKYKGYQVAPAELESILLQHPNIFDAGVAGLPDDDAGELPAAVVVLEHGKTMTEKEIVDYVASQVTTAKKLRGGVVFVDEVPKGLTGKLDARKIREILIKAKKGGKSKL
Sequence of Nuclear receptor subfamily 1 group I member 3 (Homo sapiens) (Q14994 whole entry, looked up): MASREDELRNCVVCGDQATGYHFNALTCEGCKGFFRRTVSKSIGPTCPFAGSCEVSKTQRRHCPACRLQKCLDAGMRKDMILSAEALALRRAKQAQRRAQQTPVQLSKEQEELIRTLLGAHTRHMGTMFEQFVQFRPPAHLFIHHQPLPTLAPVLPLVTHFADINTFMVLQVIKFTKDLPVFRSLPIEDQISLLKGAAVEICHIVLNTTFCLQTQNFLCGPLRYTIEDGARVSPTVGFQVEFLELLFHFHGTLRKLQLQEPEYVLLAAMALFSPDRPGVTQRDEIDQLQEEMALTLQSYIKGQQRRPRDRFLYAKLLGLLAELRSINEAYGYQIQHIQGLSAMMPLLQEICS
Sequence of Thyrotropin receptor (Homo sapiens) (P16473 whole entry, looked up): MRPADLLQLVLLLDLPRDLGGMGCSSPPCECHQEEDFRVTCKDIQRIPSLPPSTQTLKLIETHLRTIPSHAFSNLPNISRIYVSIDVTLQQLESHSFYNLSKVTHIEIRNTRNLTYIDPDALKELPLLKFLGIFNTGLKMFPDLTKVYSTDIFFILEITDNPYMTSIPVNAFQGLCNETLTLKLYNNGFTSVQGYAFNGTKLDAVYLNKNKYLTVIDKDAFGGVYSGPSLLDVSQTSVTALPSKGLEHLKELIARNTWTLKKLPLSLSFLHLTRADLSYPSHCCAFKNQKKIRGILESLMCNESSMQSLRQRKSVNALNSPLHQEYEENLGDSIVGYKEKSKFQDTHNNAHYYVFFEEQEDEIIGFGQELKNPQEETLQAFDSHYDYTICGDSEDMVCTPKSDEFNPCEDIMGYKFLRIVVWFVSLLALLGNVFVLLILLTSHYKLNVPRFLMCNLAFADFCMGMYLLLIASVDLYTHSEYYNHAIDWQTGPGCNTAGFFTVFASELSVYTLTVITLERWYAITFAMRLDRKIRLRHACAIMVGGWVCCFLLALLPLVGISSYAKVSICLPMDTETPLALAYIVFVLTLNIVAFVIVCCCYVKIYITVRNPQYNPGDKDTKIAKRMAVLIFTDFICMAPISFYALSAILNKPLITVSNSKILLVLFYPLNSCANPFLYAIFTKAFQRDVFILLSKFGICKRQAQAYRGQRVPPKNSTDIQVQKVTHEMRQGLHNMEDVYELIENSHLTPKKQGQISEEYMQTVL

CCC(C)OC(=O)N1CCCCC1CCO (stereo not drawn)
inactive: Potency [1] | Potency [2] | outcome [3] | Potency [4] | Potency [5] | outcome [6] | Potency [7] | Potency [8] | outcome [9] | Potency [10] | Potency [11] | activity change, positive = activation [12] 2.44% | outcome [13] | Potency [14]

O=C(O)/C=C/c1ccc(Cn2ccnc2)cc1
inactive: Potency [1] | Potency [2] | outcome [15] | outcome [3] | outcome [6] | Potency [16] | Potency [10] | outcome [13] | Potency [17] | Potency [14]

NS(=O)(=O)c1cc2c(cc1C(F)(F)F)NC(Cc1ccccc1)NS2(=O)=O (stereo not drawn)
inactive: Potency [1] | Potency [2] | outcome [3] | Potency [4] | Potency [5] | outcome [6] | outcome [18] | Potency [16] | outcome [19] | Potency [10] | Potency [17] | Potency [14]

Oc1cc(O)c2c(c1)O[C@H](c1ccc(O)c(O)c1)[C@H](O)C2
inactive: Potency [1] | Potency [2] | outcome [15] | outcome [3] | outcome [6] | outcome [18] | Potency [10] | outcome [13] | Potency [14]

COc1nc(C)nc(N)n1
inactive: Potency [1] | Potency [2] | outcome [15] | outcome [3] | outcome [6] | outcome [18] | Potency [16] | outcome [19] | outcome [9] | Potency [17] | Potency [14]

CNC(=O)c1c(I)c(NC(=O)CCCCC(=O)Nc2c(I)c(C(=O)O)c(I)c(C(=O)NC)c2I)c(I)c(C(=O)O)c1I
inactive: Potency [1] | Potency [2] | outcome [3] | Potency [4] | Potency [5] | outcome [6] | Potency [7] | Potency [8] | outcome [9] | Potency [10] | Potency [11] | activity change, positive = activation [12] 8.83% [at 42.5 µM] | outcome [13] | Potency [17] | Potency [14]

CC(=O)CCc1ccc(O)cc1
inactive: Potency [1] | Potency [2] | outcome [15] | outcome [3] | outcome [6] | outcome [18] | Potency [16] | outcome [9] | Potency [10] | Potency [17] | Potency [14]

O=C(O)c1ccccc1-c1ccc(C(F)(F)F)cc1
inactive: Potency [1] | Potency [2] | outcome [15] | outcome [3] | outcome [6] | outcome [18] | Potency [16] | outcome [19] | outcome [9] | Potency [10] | outcome [13] | Potency [17] | Potency [14]

NC(=O)c1ncn([C@@H]2O[C@H](CO)[C@@H](O)[C@H]2O)c1N
inactive: Potency [1] | Potency [2] | outcome [3] | Potency [4] | Potency [5] | outcome [6] | outcome [18] | Potency [16] | outcome [19] | outcome [9] | outcome [13] | Potency [17] | Potency [14]

CC(C)(O)Cc1ccccc1
inactive: Potency [1] | Potency [2] | outcome [3] | Potency [4] | Potency [5] | outcome [6] | Potency [7] | Potency [8] | outcome [18] | Potency [16] | outcome [19] | outcome [9] | Potency [11] | activity change, positive = activation [12] -2.35% | outcome [13] | Potency [14]

C=C(C)C(=O)NCCCN(C)C
inactive: Potency [1] | Potency [2] | outcome [15] | outcome [3] | outcome [6] | Potency [16] | outcome [19] | outcome [9] | Potency [10] | outcome [13] | Potency [17] | Potency [14]

CC(C)(C)C(=O)/C=C/c1ccc(Cl)cc1
inactive: Potency [1] | outcome [3] | Potency [4] | Potency [5] | outcome [6] | Potency [7] | Potency [8] | outcome [18] | Potency [16] | outcome [9] | Potency [10] | Potency [11] | activity change, positive = activation [12] 1.54% | outcome [13] | Potency [14]
active: Potency [2] 25.2 µM

NC(N)=NS(=O)(=O)c1ccc(N)cc1
inactive: Potency [1] | Potency [2] | outcome [3] | outcome [6] | outcome [18] | outcome [19] | Potency [10] | Potency [17] | Potency [14]

CO[Si](OC)(OC)OC
inactive: Potency [1] | outcome [15] | outcome [3] | Potency [4] | Potency [5] | outcome [6] | outcome [18] | Potency [16] | outcome [19] | outcome [9] | Potency [10] | outcome [13] | Potency [14]

C=CCn1c(=O)n([C@@H]2O[C@H](CO)[C@@H](O)[C@H]2O)c2nc(N)[nH]c(=O)c21
inactive: Potency [1] | Potency [2] | outcome [3] | outcome [6] | outcome [18] | Potency [16] | outcome [9] | outcome [13] | Potency [17] | Potency [14]

N[C@@H](CS)C(=O)O
inactive: Potency [1] | Potency [2] | outcome [3] | outcome [6] | outcome [18] | Potency [16] | outcome [9] | Potency [10] | outcome [13] | Potency [17] | Potency [14]

CC(C)COC(=O)C(C)C
inactive: Potency [1] | outcome [15] | outcome [3] | Potency [4] | Potency [5] | outcome [6] | Potency [8] | outcome [18] | Potency [16] | outcome [19] | outcome [9] | Potency [10] | Potency [11] | activity change, positive = activation [12] 8.11% | outcome [13] | Potency [17] | Potency [14]

CC1CCN(CCCC(=O)c2ccc(F)cc2)CC1
inactive: Potency [1] | outcome [15] | outcome [3] | Potency [4] | Potency [5] | outcome [6] | Potency [7] | Potency [8] | outcome [18] | outcome [19] | outcome [9] | Potency [10] | Potency [11] | activity change, positive = activation [12] 6.1% [at 42.5 µM] | outcome [13] | Potency [14]

CCCCCC[C@@H](CCC)C(=O)O
inactive: Potency [1] | outcome [15] | outcome [3] | Potency [4] | Potency [5] | outcome [6] | Potency [7] | Potency [8] | outcome [18] | Potency [16] | outcome [9] | Potency [10] | activity change, positive = activation [12] -23% [at 42.5 µM] | outcome [13] | Potency [14]
